Source: PubChem BioAssay AID1159580 (chemical genetic matrix, 2015)
Hit rate of the full screen: of about 5,500 compounds, about 2,000 (36%) were called active. Inconclusive results (about 18%) are left out. Rule as the data show it: active = normalized growth mostly below about 0.91 (no sharp cut-off); inconclusive = no clear call, values can overlap the other calls; inactive = mostly above about 0.92. The list shows a part of the results.

Test: chemical genetic growth profiling, strain panel (AID 1159580);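 also: tested at 20 µM; growth read once vehicle control cultures reached saturation at 30 °C; 1 = growth at the plate median or of vehicle wells; lower values mean less growth of the strain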
Settings: growth OD

Measured: normalized growth

COc1ccc2c(c1OC)C(=O)OC2[C@H]1c2c(cc3c(c2OC)OCO3)CCN1C (stereo partly drawn)
inactive: S. cerevisiae deletion strains, locus YJR043C, strain POL32, active compounds read low 0.986 | S. cerevisiae deletion strains, locus YJR066W, strain TOR1, active compounds read low 0.973 | S. cerevisiae deletion strains, locus YKL009W, strain mrt4, active compounds read low 0.972 | S. cerevisiae deletion strains, locus YKL068W, active compounds read low 0.99 | S. cerevisiae deletion strains, locus YKL085W, strain MDH1 (second series), active compounds read low 0.991 | S. cerevisiae deletion strains, locus YKL085W, strain MDH1, active compounds read low 0.991 | S. cerevisiae deletion strains, locus YKL160W, strain elf1, active compounds read low 1.01 | S. cerevisiae deletion strains, locus YKL190W, strain CNB1, active compounds read low 0.995 | S. cerevisiae deletion strains, locus YKR001C, strain vps1, active compounds read low 0.985 | S. cerevisiae deletion strains, locus YKR026C, strain gcn3, active compounds read low 1 | S. cerevisiae deletion strains, locus YKR091W, strain srl3, active compounds read low 1.01 | S. cerevisiae deletion strains, locus YLL001W, strain dnm1, active compounds read low 0.973 | S. cerevisiae deletion strains, locus YLL026W, active compounds read low 1.01 | S. cerevisiae deletion strains, locus YLL041C, strain sdh2, active compounds read low 0.995 | S. cerevisiae deletion strains, locus YLR027C, strain aat2, active compounds read low 1.02 | S. cerevisiae deletion strains, locus YLR039C, strain RIC1, active compounds read low 0.997 | S. cerevisiae deletion strains, locus YLR058C, strain SHM2, active compounds read low 1.01 | S. cerevisiae deletion strains, locus YLR102C, strain apc9, active compounds read low 0.994 | S. cerevisiae deletion strains, locus YLR113W, strain HOG1, active compounds read low 0.966 | S. cerevisiae deletion strains, locus YLR221C, strain rsa3, active compounds read low 1 | S. cerevisiae deletion strains, locus YLR258W, strain gsy2, active compounds read low 1.02 | S. cerevisiae deletion strains, locus YLR262C, strain YPT6 (second series), active compounds read low 1.03 | S. cerevisiae deletion strains, locus YLR262C, strain YPT6, active compounds read low 1 | S. cerevisiae deletion strains, locus YLR268W, strain sec22, active compounds read low 0.948 | S. cerevisiae deletion strains, locus YLR320W, strain mms22, active compounds read low 0.975 | S. cerevisiae deletion strains, locus YLR330W, strain CHS5, active compounds read low 0.991 | S. cerevisiae deletion strains, locus YLR342W, strain FKS1 (second series), active compounds read low 1.01 | S. cerevisiae deletion strains, locus YLR342W, strain FKS1, active compounds read low 1.01 | S. cerevisiae deletion strains, locus YLR357W, strain rsc2, active compounds read low 0.997 | S. cerevisiae deletion strains, locus YLR370C, strain arc18, active compounds read low 1.02 | S. cerevisiae deletion strains, locus YLR371W, strain rom2, active compounds read low 0.98 | S. cerevisiae deletion strains, locus YLR384C, strain iki3, active compounds read low 1 | S. cerevisiae deletion strains, locus YLR418C, strain cdc73, active compounds read low 0.984 | S. cerevisiae deletion strains, locus YML016C, strain PPZ1, active compounds read low 1 | S. cerevisiae deletion strains, locus YML032C, strain rad52, active compounds read low 0.99 | S. cerevisiae deletion strains, locus YML120C, strain ndi1, active compounds read low 1.02 | S. cerevisiae deletion strains, locus YML124C, strain tub3, active compounds read low 0.989 | S. cerevisiae deletion strains, locus YMR058W, strain fet3, active compounds read low 1.01 | S. cerevisiae deletion strains, locus YMR078C, strain ctf18, active compounds read low 0.993 | S. cerevisiae deletion strains, locus YMR125W, strain sto1, active compounds read low 1.01 | S. cerevisiae deletion strains, locus YMR129W, active compounds read low 1.01 | S. cerevisiae deletion strains, locus YMR205C, strain PFK2, active compounds read low 0.981 | S. cerevisiae deletion strains, locus YMR223W, strain ubp8, active compounds read low 1.01 | S. cerevisiae deletion strains, locus YMR231W, strain pep5, active compounds read low 1.01 | S. cerevisiae deletion strains, locus YMR307W, strain GAS1, active compounds read low 1 | S. cerevisiae deletion strains, locus YNL067W, strain RPL9B, active compounds read low 0.993 | S. cerevisiae deletion strains, locus YNL071W, strain lat1, active compounds read low 1.02 | S. cerevisiae deletion strains, locus YNL153C, strain GIM3, active compounds read low 1.01 | S. cerevisiae deletion strains, locus YNL183C, strain NPR1, active compounds read low 0.951 | S. cerevisiae deletion strains, locus YNL209W, strain ssb2, active compounds read low 1 | S. cerevisiae deletion strains, locus YNL233W, strain BNI4, active compounds read low 0.999 | S. cerevisiae deletion strains, locus YNL248C, strain rpa49, active compounds read low 0.984 | S. cerevisiae deletion strains, locus YNL250W, strain rad50, active compounds read low 0.985 | S. cerevisiae deletion strains, locus YNL271C, strain bni1, active compounds read low 0.984 | S. cerevisiae deletion strains, locus YNL298W, strain CLA4, active compounds read low 0.992 | S. cerevisiae deletion strains, locus YNL307C, strain MCK1, active compounds read low 0.987 | S. cerevisiae deletion strains, locus YNL322C, strain KRE1 (second series), active compounds read low 1.02 | S. cerevisiae deletion strains, locus YNR049C, strain mso1, active compounds read low 1.01 | S. cerevisiae deletion strains, locus YNR052C, strain pop2, active compounds read low 0.978 | S. cerevisiae deletion strains, locus YOL006C, strain TOP1, active compounds read low 1.07 | S. cerevisiae deletion strains, locus YOL012C, strain htz1 0.809 | S. cerevisiae deletion strains, locus YOL147C, strain pex11, active compounds read low 0.987 | S. cerevisiae deletion strains, locus YOR001W, strain rrp6, active compounds read low 1.02 | S. cerevisiae deletion strains, locus YOR061W, strain CKA2, active compounds read low 1.01 | S. cerevisiae deletion strains, locus YOR069W, strain VPS5, active compounds read low 1 | S. cerevisiae deletion strains, locus YOR070C, strain gyp1, active compounds read low 0.996 | S. cerevisiae deletion strains, locus YOR080W, strain dia2, active compounds read low 1.04 | S. cerevisiae deletion strains, locus YOR083W, strain WHI5, active compounds read low 0.953 | S. cerevisiae deletion strains, locus YOR106W, strain vam3, active compounds read low 1.02 | S. cerevisiae deletion strains, locus YOR136W, strain idh2, active compounds read low 0.995 | S. cerevisiae deletion strains, locus YOR144C, strain elg1, active compounds read low 1 | S. cerevisiae deletion strains, locus YOR184W, strain ser1, active compounds read low 0.976 | S. cerevisiae deletion strains, locus YOR231W, strain MKK1, active compounds read low 0.985 | S. cerevisiae deletion strains, locus YOR265W, strain rbl2, active compounds read low 1.02 | S. cerevisiae deletion strains, locus YOR270C, strain vph1, active compounds read low 1.04 | S. cerevisiae deletion strains, locus YOR290C, strain snf2, active compounds read low 1.02 | S. cerevisiae deletion strains, locus YOR316C, strain cot1, active compounds read low 0.989 | S. cerevisiae deletion strains, locus YPL051W, strain arl3, active compounds read low 1.02 | S. cerevisiae deletion strains, locus YPL078C, strain atp4, active compounds read low 1 | S. cerevisiae deletion strains, locus YPL106C, strain sse1, active compounds read low 1.07 | S. cerevisiae deletion strains, locus YPL240C, strain hsp82, active compounds read low 1.01 | S. cerevisiae deletion strains, locus YPL256C, strain CLN2, active compounds read low 0.984 | S. cerevisiae deletion strains, locus YPR119W, strain clb2, active compounds read low 0.995 | S. cerevisiae deletion strains, locus YPR141C, strain kar3, active compounds read low 0.993 | S. cerevisiae deletion strains, locus YPR163C, strain tif3, active compounds read low 0.984 | S. cerevisiae deletion strains, locus YPR167C, strain met16, active compounds read low 0.986 | S. cerevisiae deletion strains, strain wtn01, active compounds read low 0.967 | S. cerevisiae strains, strain wild type, active compounds read low 1.01
